These results are taken from PubChem BioAssay AID1851 (National Center for Advancing Translational Sciences (NCATS), 2009).

“And” between values parts separate entries of the source, which are not always exact repeats. Identical values can stand only once. In all, about 16,000 compounds went through this assay and about 5,700 (36%) were called active. Not shown: some 24% with an inconclusive outcome. The call rests on the fitted dose curve; in most records, active means well fitted curve in the direction sought with a large enough effect; inconclusive means small, poorly fitted or top-dose-only effect, or effect the other way; inactive means no such curve, though single readings can be large or run the other way. The list shows a part of the results. The source holds several records for some structures; these can differ, active in one and inactive in another.
On the % scale 0 is the no-effect control and ±100 the full control effect.

For this assay, the target named is Cytochrome P450 1A2 (Homo sapiens) (UniProt P05177). The assay can be described thus: Cytochrome panel assay with activity outcomes. The following applies: recombinant CYP, pro-luciferin dealkylation, luminescence, p450-cyp1a2; series mostly up to 57.1 µM.
Cytochrome P450 1A2 (Homo sapiens), sequence (P05177 whole entry, looked up): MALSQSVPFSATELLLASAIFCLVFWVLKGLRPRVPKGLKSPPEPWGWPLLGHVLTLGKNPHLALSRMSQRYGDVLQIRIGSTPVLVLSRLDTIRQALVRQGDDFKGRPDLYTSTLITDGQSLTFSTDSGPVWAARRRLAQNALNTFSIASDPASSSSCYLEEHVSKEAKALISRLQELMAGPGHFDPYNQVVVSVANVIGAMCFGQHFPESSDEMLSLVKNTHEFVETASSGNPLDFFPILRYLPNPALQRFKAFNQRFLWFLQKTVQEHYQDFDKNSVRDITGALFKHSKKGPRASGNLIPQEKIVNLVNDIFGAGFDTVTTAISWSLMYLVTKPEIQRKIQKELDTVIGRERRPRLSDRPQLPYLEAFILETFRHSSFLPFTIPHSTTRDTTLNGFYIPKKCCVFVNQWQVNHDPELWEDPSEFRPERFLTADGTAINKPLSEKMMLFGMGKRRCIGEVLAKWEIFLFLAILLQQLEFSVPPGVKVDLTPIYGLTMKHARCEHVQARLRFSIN
With `COCc1c(C(=O)OCC(=O)N2c3ccccc3NC(=O)C2(C)C)oc2ccccc12`, the AC50 was 0.562 µM (active).
On the same count and under the same terms, next, `CSc1ccc(CNc2ccc(Cl)cc2)cc1`: 10 µM (active); `Cc1ccc(S(=O)(=O)N[C@H](C(=O)Oc2ccc3c(C(F)(F)F)cc(=O)oc3c2)c2ccccc2)cc1`: 1.78 µM (active); `Cc1cc(Cl)ccc1Oc1ncc(-c2ccc(Cl)cc2)cn1`: 0.794 µM (active).
With `OCCN1CCN(C(=S)c2ccc(Br)cc2)CC1`, the AC50 result was “inactive”.
`COC(=O)N1CC(=O)N(OC)C1c1ccc(Cl)cc1Cl` (centres undefined): the AC50 entry is “inactive”.
Same read-out and setting: next, `COc1ccc(-c2nc3cnc(N4CCNCC4)nc3n(Cc3ccc(F)cc3)c2=O)cc1`: “inactive”; `CN1C(C(=O)Nc2ccccn2)=C(O)c2ccccc2S1(=O)=O`: “inactive and 20 µM (active)”; `C=CCN1CCc2cc(O)c(O)cc2[C@H](c2ccccc2)C1`: “inactive”.
On the same count and under the same terms, next, `COCCn1c(=O)c(-c2ccc(F)c(F)c2)nc2cncnc21`: 0.251 µM (active).
For the compound `S=c1[nH]nc(CCc2ccccc2)n1Cc1ccccc1`, the AC50 is 25.1 µM (active).
For `CCOC(=O)N/N=C1/C[C@@H](O)[C@@H](O)[C@@H]2[C@@H]3C(=O)N(Cc4ccccc4)C(=O)[C@H]3CC[C@@H]12`, the activity, negative = inhibition is -3.55% [at 11.4 µM] (inactive).
With `C1COC(NC(C2CC2)C2CC2)=N1`, the AC50 entry was “inactive”.
The same measure, in the same setting: next, `COC(=O)c1c(C)oc2ccc(N(C(=O)c3ccncc3)S(=O)(=O)c3ccccc3)cc12`: 11.2 µM (active); `CCOC(=O)c1sc2nc(CC(=O)OC)nc(NCc3ccc(F)cc3)c2c1C`: 14.1 µM (active); `C=CC1=C(C(=O)O)N2C(=O)[C@@H](NC(=O)/C(=N\OCC(=O)O)c3csc(N)n3)[C@@H]2SC1`: “inactive”.
Still for that read-out and setting: then `N#C/C(=N\O)c1nc(-c2ccccc2)cs1`, with 6.31 µM (active).
On the same count and under the same terms, next, `COc1ccc(-n2c(=O)c(C)nc3cnc(N4CCOCC4)nc32)cc1`: 12.6 µM (active); `CS(=O)(=O)Nc1cccc(-c2ccc3ncnc(NCc4cccnc4)c3c2)c1`: 0.316 µM (active); `CCCn1c(-c2ccccc2)nc2c(=O)n(C)c(=O)[nH]c21`: “inactive”.
Regarding `CCOC(=O)c1c(NC(=O)c2ccc(N3CCOCC3)c([N+](=O)[O-])c2)sc(C)c1C`, the AC50 entry was “inactive”.
On the same count and under the same terms, then `CNCCc1ccccn1`, with “inactive”.
On the same count and under the same terms, then `Cc1ccc2[nH]c3c(N4CCc5ccccc5C4)ncnc3c2c1`, with 1.58 µM (active); and `CC(C)(C)c1ccc(C(=O)NCCC(=O)NCc2ccco2)cc1`, with 1.58 µM (active); and `CN(C(=O)c1cnc(N2CCN(c3ncccn3)CC2)c2ccccc12)c1ccc(Cl)cc1`, with 15.8 µM (active).
In the case of `COCCNC(=O)CCn1nc(-c2ccc(Cl)cc2)ccc1=O`, the AC50 result is “inactive”.
For the compound `c1ccc2c(c1)-c1nc3ccccc3cc1[C@H]2N1CCOCC1`, the AC50 was 1.26 µM (active).
Still for that read-out and setting: next, `COc1cc(CNCCc2c[nH]c3ccccc23)ccc1OCc1ccccc1F`: 25.1 µM (active).
On the same count and under the same terms, next, `c1csc(CNc2ccnc(-c3ccoc3)n2)c1`: 1 µM (active); `O=c1c(-c2cccs2)nc2cnc(Oc3ccccc3)nc2n1C1CC1`: 2.51 µM (active); `O=c1c(-c2cc(F)cc(F)c2)nc2cnc(Oc3ccccc3)nc2n1C1CC1`: 2.51 µM (active).
On to `Cc1cc(C)cc(OCC(=O)NNC(=O)c2cc(C)[nH]n2)c1`, for which the AC50 result is “inactive”.
As for `Cc1cc(=O)oc(C)c1C(=O)NCc1cccnc1`, the AC50 was 4.47 µM (active).
The same measure, in the same setting: next, `CCN(CC)Cc1nc2c(c(=O)[nH]1)C1(CCCC1)Cc1ccccc1-2`: 5.01 µM (active); `C(=C\c1nnc(-c2cccs2)o1)/c1ccccc1`: 2.51 µM (active).
On the same count and under the same terms, then `CN(Cc1ccco1)c1nc(-c2ccc3c(c2)OCO3)nc2ccccc12`, with 0.501 µM (active).
Consider `Cc1cnc(CNc2nc(-c3ccoc3)nc3ccccc23)cn1`, for which the AC50 was 2 µM (active).
For `NC(=O)c1nn(-c2ccccc2)c(=O)cc1O`, the AC50 result was “inactive”.
Still for that read-out and setting: next, `Cc1noc(C)c1-c1cc(Nc2ccc(F)cc2)ncn1`: 0.501 µM (active).
As to `COc1ccc(O[C@H]2C=C[C@@H](c3ccccc3)O[C@H]2COC(=O)N2CCCCC2)cc1`, the activity, negative = inhibition is -4.44% [at 11.4 µM] (inactive).
In the case of `Cc1nc2cc(NC(=O)CSc3nc4c(C)cccc4cc3C#N)ccc2s1`, the AC50 is 2.82 µM (active).
On to `CC(C)NC(=O)N1CCC2(CC1)CCN(C(=O)c1csnn1)CC2`, for which the AC50 result was “inactive”.
On the same count and under the same terms, next, `COCC(=O)N1CCN(c2ccc([N+](=O)[O-])cc2)CC1`: “inactive”; `COc1cc([N+](=O)[O-])ccc1NC(=O)CCCOc1cccc(C)c1`: 7.94 µM (active).
Still for that read-out and setting: then `COc1ccc(CSc2nnnn2C)cc1[N+](=O)[O-]`, with 14.1 µM (active); and `CCN(CC)C[C@@H](O)c1ccc2ccc3ccccc3c2c1`, with 0.794 µM (active).
In the case of `COc1ccc(C(=O)N2CCC3(CCN(Cc4cc(C(F)(F)F)cc(C(F)(F)F)c4)CC3)CC2)cc1`, the AC50 entry is “inactive”.
`O=C(C1CCCCC1)N1CC(=O)N2CCc3ccccc3[C@@H]2C1`: the AC50 is 10 µM (active).
On the same count and under the same terms, next, `CN(Cc1ccco1)c1nc(-c2cccnc2)nc2ccccc12`: 0.316 µM (active); `CC(C)CC(=O)N1CCN(Cc2cccc(F)c2)CC1`: “inactive”.
Still for that read-out and setting: next, `COc1cccc(Nc2ncc3nc(C)c(=O)n(-c4ccccc4)c3n2)c1`: 5.01 µM (active); `N#Cc1ccccc1-c1ccc2ncnc(NCCN3CCOCC3)c2c1`: 10 µM (active).
Still for that read-out and setting: then `COc1cccc(-c2cncnc2NCc2cccs2)c1`, with 1.26 µM (active); and `O=S(=O)(c1ccccc1)N1CCC2(CCCN(Cc3ccncc3)C2)CC1`, with 12.6 µM (active).
On to `CC(C)n1cc(/C=C2/SC(=O)N(CC(=O)Nc3ccc4c(c3)OCO4)C2=O)c2ccccc21`, for which the AC50 entry was “inactive”.
On the same count and under the same terms, then `O=C(Nc1ccc(Cl)cc1)OCc1cc(-c2ccccc2)on1`, with 2.24 µM (active).
The same measure, in the same setting: then `C[C@@](N)(Cc1ccc(O)c(O)c1)C(=O)O`, with “inactive”; and `COc1ccc(-c2cc(C(=O)Nc3cc(OC)c(OC)c(OC)c3)no2)cc1OC`, with “inactive”; and `N=C(N)S[C@H]1c2ccccc2-c2cc([N+](=O)[O-])ccc21`, with 0.158 µM (active).
Still for that read-out and setting: next, `Cc1nc(S(=O)(=O)NC2CCCCC2)c(C#N)c(C)c1Cl`: 10 µM (active).
`COC(=O)c1ccc(Oc2coc3cc(OCc4cnn(-c5ccccc5)c4)ccc3c2=O)cc1`: the AC50 entry was “inactive”.
The same measure, in the same setting: then `Cc1noc(C)c1-c1nc(Nc2ccccc2)c2ccccc2n1`, with 0.251 µM (active).
On the same count and under the same terms, next, `CCS(=O)(=O)N1CCC(C(=O)NCCCN2CCCC2)CC1`: “inactive”; `CN(C)CCN1C(=O)C(O)=C(C(=O)c2cc3ccccc3o2)C1c1ccccn1` (centres undefined): “inactive”; `Cc1cc(NC(=O)CSc2nnc(-c3ccccc3)n2Cc2ccco2)no1`: “inactive”.
`Cc1cc(=O)oc(C)c1C(=O)N1CCCCC1`: the AC50 result was “inactive”.
The same measure, in the same setting: then `COCCn1c(=O)c(-c2ccc(F)cc2)nc2cnc(N(C)C)nc21`, with 2 µM (active); and `Nc1nc2c(ncn2COCCO)c(=O)[nH]1`, with “inactive”; and `CC(=O)c1c(C(C)=O)c(C)n(NC(=O)c2ccncc2)c1C`, with “inactive”.
On the same count and under the same terms, then `COc1cccc(Nc2ncc3nc(CCc4ccccc4)c(=O)n(CCC#N)c3n2)c1`, with “inactive”; and `COc1ccc(CNc2ncncc2-c2ccc(C(=O)N(C)C)cc2)c(OC)c1`, with 15.8 µM (active); and `Cc1c(O)c(=O)n(-c2ccccc2)n1C`, with “inactive”.
Take `CCCCNN`: the activity, negative = inhibition was -6.54% [at 2.29 µM] (inactive).
As to `CNC[C@H](O)[C@H](O)[C@H](O)[C@H](O)CO`, the activity, negative = inhibition was -4.07% [at 25.6 µM] (inactive).
Consider `CCCCC1(C)Nc2ccccc2-c2nc3ccccc3n21` (centres undefined), for which the AC50 is 14.1 µM (active).
Consider `Cc1cc(C)c(-c2cc([C@H](C)O/N=C3/[C@H]4OC4[C@@H](O)[C@H]4[C@H]3CCn3c(=O)n(-c5ccccc5)c(=O)n34)on2)c(C)c1` (some centres undefined), for which the activity, negative = inhibition is -8.09% [at 11.4 µM] (inactive).
As to `COc1ccccc1Nc1nc(-c2sc(NC(=O)c3ccccc3)nc2C)cs1`, the AC50 result was “inactive”.
The same measure, in the same setting: then `Cc1cc(OCCn2cc(/C(N)=N/O)c3ccccc32)ccc1Cl`, with 2 µM (active).
On the same count and under the same terms, then `COc1ccc(-c2cc(C(=O)O)c3c(C)nn(-c4ccccn4)c3n2)cc1`, with “inactive”; and `CCN(CC)C(=S)SSC(=S)N(CC)CC`, with 6.31 µM (active) and 1.58 µM (active).
Same read-out and setting: then `Cn1c([N+](=O)[O-])cnc1COC(N)=O`, with “inactive”; and `CC(Oc1ccc(-c2ccccc2)c(F)c1)c1ccn(S(=O)(=O)c2ccc(Cl)cc2)n1` (centres undefined), with “inactive”.
As to `Cc1ccc(Oc2cc(N3CCOCC3)nc(-c3ccccc3)n2)cc1`, the AC50 is 2.51 µM (active).
Still for that read-out and setting: next, `COc1cccc(Sc2cc(N3CCOCC3)nc(-c3ccccc3)n2)c1`: 2.51 µM (active).
For the compound `COc1ccc(Oc2ncc3nc(-c4ccc(F)cc4)c(=O)n(C)c3n2)cc1`, the AC50 is 2 µM (active).
Same read-out and setting: next, `Cc1ccccc1OCCCN1CCCC1`: “inactive”; `CCOC(=O)c1c(NC(=O)CSc2nnc(C)s2)sc2c1CCCCC2`: 8.91 µM (active); `CC(C)N=C(Nc1ccc(Cl)cc1)c1cccnc1`: “inactive”.
Still for that read-out and setting: then `CN(C)c1cc[n+](CC(=O)Nc2cc(C(F)(F)F)ccc2Cl)cc1`, with “inactive”; and `COc1ccc(C(C(=O)NC2CCCCC2)N2CCC3(CC2)OCCO3)cc1` (centres undefined), with “inactive”.
Still for that read-out and setting: then `COc1ccccc1-c1ccc2ncnc(NCCN3CCOCC3)c2c1`, with 15.8 µM (active); and `COc1cc2c(cc1NC(=O)c1cc(-c3cccnc3)nc3ccc(C)cc13)oc1ccccc12`, with 12.6 µM (active).
With `O=C(Oc1ccc2c(c1)CN(Cc1ccccc1)CO2)c1ccccc1`, the activity, negative = inhibition was -14.3% [at 2.29 µM] (inactive).
As for `O=C(NCC1CCCO1)c1ccc(CS(=O)(=O)Cc2ccc(F)cc2)o1` (centres undefined), the AC50 entry is “inactive”.
Same read-out and setting: then `COc1ccccc1NC(=S)NNC(=O)c1c(Cl)c(C)nn1C`, with “inactive”; and `CCN(CC(=O)Nc1ccc([N+](=O)[O-])cc1OC)c1ccccc1`, with 12.6 µM (active); and `COc1ccc(C(=O)NC2(C(F)(F)F)C(=O)Nc3c2c(=O)[nH]c(=O)n3CCc2ccc(OC)c(OC)c2)cc1` (centres undefined), with “inactive”.
The same measure, in the same setting: next, `Cc1cnc(CNc2ncncc2-c2ccccc2CN(C)C)cn1`: 12.6 µM (active); `O=C(NCC1CCCO1)c1onc(CSc2ccccc2F)c1C(=O)O` (centres undefined): “inactive”.
